Results reported in paper PMC4552634, “A New Set of Chemical Starting Points with Plasmodium falciparum Transmission-Blocking Potential for Antimalarial Drug Discovery” (PLoS ONE, 2015).
Hit rate of the full screen: of about 13,000 compounds, about 3,200 (25%) showed an effect of 50% or more. This is one part of the list.

tested on: P. falciparum stage V gametocytes; parameters: BacTiter-Glo ATP luminescence viability of purified stage V gametocytes in 384-well plates, per cent inhibition versus DMSO; conditions: 48 h, 5 µM; inhibitor

| Structure (SMILES) | % Inhibition [%] |
| --- | --- |
| O=C(Nc1ccc(OC2CCN(Cc3ccsc3)CC2)c(Cl)c1)c1ccco1 [TCMDC-134271] | 9.288 |
| COc1cccc2c1CCN(CCN1CCC(CNC(=O)c3ccc(-c4ccc(C#N)cc4)cc3)CC1)C2 [TCMDC-134140] | 16.45 |
| COc1cccc(O)c1CN1CCC2(CCCN(Cc3ccc(F)cc3)C2)C1 (stereo not shown) [TCMDC-124635] | -20.8 |
| CCCOc1ccc(CCCON2C(N)=NC(N)=NC2(C)C)cc1 [TCMDC-131757] | 14.14 |
| CC(C)[C@H](NC(=O)c1ccc(O)c(-c2cccc(C(F)(F)F)c2)c1)C(=O)NC1CCCc2ccccc21 (stereo partly drawn) [TCMDC-140819] | -19.12 |
| COc1cc(NC2=NS(=O)(=O)c3cc(Cl)ccc3N2C)cc(OC)c1OC [TCMDC-134208] | 87.41 |
| Cc1cc(=O)c2cc(Oc3cccc(OC(F)(F)F)c3)ccc2[nH]1 [TCMDC-132124] | -25.2 |
| CCN=C1NC2=C(CC(C(C)(C)C)CC2)C2(CCC(C(C)(C)C)CC2)S1 (stereo not shown) [TCMDC-131288] | 95.02 |
| COc1cc2c(cc1OC)C(C(=O)Nc1cc(OC)c(OC)c(OC)c1)C(c1ccc(SC)cc1)N(C)C2=O (stereo not shown) [TCMDC-125151] | 59.65 |
| COc1ccc(-c2cc(C(=O)Nc3ccc4nc(-c5ccccc5)[nH]c4c3)[nH]n2)cc1 [TCMDC-134399] | -1.351 |
| CCCC(=O)Nc1ccc(OCCCN(Cc2ccccc2OC(F)(F)F)c2ccc(C#N)c(C(F)(F)F)c2)cc1 [TCMDC-135667] | 14.29 |
| CC1(C)N=C(N)N=C(N)N1OCCCCOc1ccc(Cl)cc1C1CCCCC1 [TCMDC-131659] | 106.8 |
| O=C(/C=C/c1cccs1)NC1CCC(CN2CCC(c3c[nH]c4ccccc34)CC2)CC1 (stereo not shown) [TCMDC-139759] | 42.82 |
| CCNc1cc(C)nc(Nc2ccc(NC(=O)C3CCCC3)cc2)n1 [TCMDC-124980] | -0.5513 |
| CC1(CCCCN2CC=C(c3c[nH]c4ccccc34)CC2)C(=O)Nc2ccccc21 (stereo not shown) [TCMDC-140717] | -30.41 |
| CN1CCC(N2CCN(Cc3ccc(-c4cccc(-c5nc6ccccc6[nH]5)c4)cc3)CC2)CC1 [TCMDC-133881] | 56.17 |
| CC(=O)Nc1nnc(SCc2c(C)cc(C(C)(C)C)cc2C)s1 [TCMDC-125446] | 0.04812 |
| CCc1ccc(S(=O)(=O)Nc2cccc(CCN3CCC(N4CCCCC4)CC3)c2)cc1 [TCMDC-134077] | 77.96 |
| COc1cc(C2C(Oc3ccccc3)C(=O)N2Cc2ccc(F)cc2)cc(OC)c1OC (stereo not drawn) [TCMDC-125396] | 72.32 |
| CCN(CC)CCCC(C)Nc1c2ccccc2nc2c1ccc1ccccc12 (stereo not shown) [TCMDC-137517] | 51.71 |
| CC(C)c1cccc(OCC2CCN(c3ccc(C(=O)Nc4ccccc4)cn3)CC2)c1 [TCMDC-134261] | 7.313 |
| COc1cc2nc(NCc3cccc(CNC(=O)c4ccc(-c5ccc(C(C)=O)cc5)cc4)c3)nc(N)c2cc1OC.O=C(O)C(F)(F)F [TCMDC-138177] | 117.9 |
| CCN(CCCN1CCCCC1)c1cc(C)nc(Nc2cc(C(F)(F)F)ccc2C)n1 [TCMDC-132448] | 19.94 |
| Cc1cccc2nc(-c3ccc(-c4cccc(NC(=O)NCc5cccc(F)c5)c4)s3)[nH]c12 [TCMDC-133285] | -13.08 |
| CCCCCCC(C)c1cc(O)c2c(c1)OC(C)(C)C=C2c1ccncc1 (stereo not drawn) [TCMDC-131636] | -3.085 |

| Structure (SMILES) | % Inhibition [%] |
| --- | --- |
| N#Cc1c(N)nc(SCC(=O)Nc2cc(C(F)(F)F)ccc2Cl)c(C#N)c1-c1cccs1 [TCMDC-123750] | -5.622 |
| CC1CCC2(CC1)NC(N)=NC(=N)N2OCCCCCCCCO (stereo not shown) [TCMDC-131600] | 80.95 |
| COc1ccc(N(C)Cc2cnc3nc(N)nc(N)c3n2)cc1 [TCMDC-137682] | 5.189 |
| OC(CNc1ccnc(Nc2cccc(Cl)c2)n1)c1cccc(F)c1 (stereo not drawn) [TCMDC-136573] | -70.46 |
| COc1nc(Nc2cccc(C)c2)nc(OC)n1 [TCMDC-124204] | -12.01 |
| CN1CCN(c2ccc(-c3cccc(NC(=O)c4cccc([N+](=O)[O-])c4)c3)nn2)CC1 [TCMDC-125452] | -8.078 |
| COc1ccccc1Cc1c(C)nc2nc(N)nc(N)c2c1C [TCMDC-137247] | 65.53 |
| Cc1[nH]c(C)c(-c2ccc(OCCCCSc3ccncc3)cc2)c(=O)c1Br [TCMDC-135256] | 73.89 |
| Cc1ccc(F)c(OC2CCN(c3ccc(C(=O)NC4CC4)cn3)CC2)c1 [TCMDC-134036] | 27.07 |
| CCCCCOc1c(CCC)cc(Cc2cnc(N)nc2N)cc1CCC [TCMDC-137287] | -6.135 |
| O=C(Nc1cccc(-c2ccc(NCCCN3CCCC3)nc2)c1)c1ccccc1 [TCMDC-134145] | 39.43 |
| CCCCCCCN(CCCCCCC)CCCC(=O)Nc1ccnc2ccc(OC)cc12.O=C(O)C(=O)O [TCMDC-139843] | -16.87 |
| Nc1cccc(CNCc2cccc(-c3ccc(-c4nc5ccccc5[nH]4)s3)c2)c1.O=C(O)C(F)(F)F [TCMDC-132926] | -42.76 |
| OC1CCC(Nc2ccc3ncc(-c4ccc(Cl)cc4)n3n2)CC1 (stereo not shown) [TCMDC-136693] | 13.04 |
| COc1ccc2cc(-c3nc(-c4c(Cl)cccc4Cl)[nH]c3-c3ccnc(NCCCN4CCN(C)CC4)c3)ccc2c1 [TCMDC-141250] | 55.44 |
| Cc1ccc(-c2ccc3c(c2)C=C(C(=O)NC2CCN(CCNC(=O)c4cccc(C(F)(F)F)c4)CC2)CCC3)cc1 [TCMDC-141948] | -9.898 |
| Cc1cccc2nc(-c3ccc(-c4cccc(C(=O)N5CCCCC5C(C)O)c4)s3)[nH]c12 (stereo not shown) [TCMDC-132331] | 10.35 |
| CCOc1ccc(C(C)NC(=O)Cc2ccccc2F)cc1OCC (stereo not shown) [TCMDC-123564] | 31.28 |
| CN(C)CCN(C)Cc1cccc(-c2ccc3c(Nc4cc(O)c(Cl)cc4F)ccnc3c2)c1 [TCMDC-138432] | 25.38 |
| O=C(CCc1cnc[nH]1)Nc1ccc(-c2ccc(-c3nc4ccccc4[nH]3)cc2)cc1 [TCMDC-132156] | -24.85 |
| O=C(Nc1ccc2nc(-c3ccc4nc(NC(=O)C5CCCCC5)sc4c3)[nH]c2c1)C1CCCCC1 [TCMDC-125768] | -44.12 |
| COc1cc(Cl)c(C)cc1-n1cc(C(=O)c2cc(Br)ccc2O)cc(C#N)c1=O [TCMDC-123630] | -51.04 |
| CCCC(CNCc1cccc(OC(F)(F)C(F)F)c1)CNc1cc(=O)c2ccccc2[nH]1 (stereo not drawn) [TCMDC-139430] | -8.212 |
| Cc1ccc(NC(=O)c2ccc3ncccc3c2)cc1OC1CCN(Cc2ccco2)C1 (stereo not shown) [TCMDC-133985] | 61.5 |
| COc1ccc(CCC(C)N2CC(N)C(c3cn(C)c4cnccc34)C2)cc1 (stereo not shown) [TCMDC-124826] | 30.72 |

| Structure (SMILES) | % Inhibition [%] |
| --- | --- |
| CCc1ccc(-c2nc3cc(NC(=O)c4cc([N+](=O)[O-])cc([N+](=O)[O-])c4)ccc3o2)cc1 [TCMDC-124220] | -7.299 |
| CC(CON1C(N)=NC(N)=NC1(C)C)c1ccc(Cl)cc1Cl (stereo not shown) [TCMDC-131687] | 1.916 |
| NC(N)=NC(=O)Nc1cc(F)c(Cl)c(Br)c1 [TCMDC-137510] | -16.64 |
| CN=C(N)c1ccc(NC(=O)C=Cc2ccc(C(=O)Nc3ccc(C(N)=NC)cc3)cc2)cc1 [TCMDC-137193] | 77.71 |
| CCOc1c(CNCCCNc2cc(=O)c3ccccc3[nH]2)cc(I)cc1C(C)(C)C [TCMDC-140132] | -43.73 |
| CCn1c(-c2nonc2N)nc2c(-c3cccc(NC(=O)Nc4cccc(C(F)(F)F)c4)c3)ncc(OCCCN)c21 [TCMDC-136178] | 94.17 |
| Cc1nc2nc(N)nc(N)c2c(C)c1Cc1ccc([N+](=O)[O-])cc1 [TCMDC-137636] | 77.57 |
| CCc1ccc(NC(=O)c2ccc(CN3CCCN(Cc4cccs4)CC3)cc2)cc1 [TCMDC-136447] | -19.53 |
| O=C(CC(=O)C(F)(F)F)c1ccc2c(c1)OCO2 [TCMDC-125824] | -11.59 |
| Cc1ccc2c(C3=CCN(CCCCC4(C)C(=O)Nc5c(F)cccc54)CC3)c(C)[nH]c2c1 (stereo not drawn) [TCMDC-141005] | 12.05 |
| Cc1ccc(Cc2cccc3nc(N)nc(N)c23)cc1 [TCMDC-137730] | -6.399 |
| COc1cccc2cc(C(=O)N[C@@H](CC(C)C)C(=O)N[C@H](/C=N/NC(=O)c3ccccc3)Cc3cnc[nH]3)oc12 [TCMDC-135820] | 40.86 |
| Cc1ccc(S(=O)(=O)N(CCCNCc2cccc(O)c2)c2ccccc2)cc1 [TCMDC-138022] | 66.9 |
| CCCC(C)NC[C@@H](O)[C@H](Cc1ccccc1)NC(=O)c1cc(NCC)cc(N2CCCCS2(=O)=O)c1 (stereo partly drawn) [TCMDC-135226] | 61.06 |
| COc1cccc(C2C(C(=O)Nc3ccccc3)=C(C)N=c3sc(=Cc4ccc(O)cc4)c(=O)n32)c1 (stereo not shown) [TCMDC-125613] | -17.06 |
| CCCCOc1cc(CNCCCCCCNCc2cc(OCCCC)cc3ccccc23)c2ccccc2c1 [TCMDC-137824] | 36.59 |
| CCOC(=O)c1[nH]c(-c2cccnc2)nc1NC(=S)NCc1ccccc1 [TCMDC-138784] | -4.964 |
| CSc1ccc(NC(=O)Nc2cc(C)nc3ccccc23)cc1Br [TCMDC-139874] | -51.95 |
| O=C(/C=C/c1ccc(Br)cc1)NCCCCCN1CCC(c2c[nH]c3ccccc23)CC1 [TCMDC-139199] | 51.21 |
| Cc1noc(-c2ccccc2)c1CN1CCCC2(CC(C(=O)NCc3cccc(F)c3F)=NO2)C1 (stereo not shown) [TCMDC-136606] | -21.45 |
| COc1cccc2c(O)c(CNC3CCCCC3)ccc12 [TCMDC-137595] | 11.64 |
| CNC(=O)NC1CCN(Cc2c(-c3cccs3)nc3ccccc3c2C(=O)N[C@@H](C)C2CCCCC2)CC1 [TCMDC-141689] | 58 |
| CN(C)CCN(C)Cc1cccc(-c2ccc3c(Nc4ccc(F)cc4Cl)ccnc3c2)c1 [TCMDC-138416] | 87.2 |
